{"source": "PubChem BioAssay AID853", "about": "(Columbia University Molecular Screening Center, 2007)", "note": "The whole screen tested about 47,000 compounds, of which about 200 (0.43%) were called active. Not shown: some 1% with an inconclusive outcome.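 How the source made its calls: active means inhibition of aggregate fluorescence above about 70%, also judged a hit by eye on the cell image (limit read from the data, passing the limit was not always enough); inconclusive means no rule stated for this call; inactive means not judged a hit on image review.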 Shown is part of a subset that was picked to be rich in actives.", "data": [{"test": "clearance of mutant huntingtin inclusions, primary screen, imaging, HeLa Exon1htt(103Q)mCFP, confocal imaging (AID 853);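 further: cells exposed to compound for three days before fixation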", "conditions": "aggregate imaging, at 1.5 µM; fraction fluorescence in grains: measured here: aggregate grain fluorescence fraction, stronger effect = lower value; inhibition: stronger effect = higher value, zero = plate's median compound well", "values": [{"smiles": "O=C(Nc1ncc2c(n1)-c1ccccc1OC2)c1ccc(Cl)cc1", "fraction fluorescence in grains": 34.8, "inhibition": "7.6% (inactive)"}, {"smiles": "O=C(CSc1nnc(-c2cccnc2)n1CCc1ccccc1)NCc1ccccc1", "fraction fluorescence in grains": 34.5, "inhibition": "-83.7% (inactive)"}, {"smiles": "CCC(c1nnnn1Cc1ccco1)N(CCc1ccccc1)Cc1cc2cccc(C)c2[nH]c1=O", "note": "(stereo not drawn)", "fraction fluorescence in grains": 4.66, "inhibition": "75.8% (active)"}, {"smiles": "CCOC(=O)c1c(NC(=O)CSc2nnc(CNc3ccc(C)cc3C)o2)sc(C)c1C", "fraction fluorescence in grains": 20, "inhibition": "0.1% (inactive)"}, {"smiles": "CC(C)c1nc(N2CCOCC2)c(C#N)c2c1COC(C)(C)C2", "fraction fluorescence in grains": 31.9, "inhibition": "13.4% (inactive)"}, {"smiles": "CCc1c(O)cc2n(c1=O)-c1ccccc1C2(C)C", "fraction fluorescence in grains": 27.7, "inhibition": "-37.8% (inactive)"}, {"smiles": "COc1ccc(Oc2coc3cc(OC(=O)c4cncc(Br)c4)ccc3c2=O)cc1", "fraction fluorescence in grains": 38.8, "inhibition": "10.3% (inactive)"}, {"smiles": "CCOC(=O)Cc1csc(NC(=O)CSc2nnc(-c3cccnc3)n2Cc2ccco2)n1", "fraction fluorescence in grains": 20.9, "inhibition": "-18.9% (inactive)"}, {"smiles": "Cc1ccc(CCN2CC(C(=O)O)CC2=O)cc1", "note": "(stereo not drawn)", "fraction fluorescence in grains": 14.7, "inhibition": "30.2% (inactive)"}, {"smiles": "Cc1ccnc(SCCn2c(N(C)Cc3ccccc3)nc3c2c(=O)n(C)c(=O)n3C)n1", "fraction fluorescence in grains": 35.6, "inhibition": "-10.6% (inactive)"}, {"smiles": "O=C(c1ccc2c(c1)OCO2)N1CCOCC1", "fraction fluorescence in grains": 22, "inhibition": "-3.2% (inactive)"}, {"smiles": "CCOc1ccc2c(c1)C(c1ccc(C)cc1)=NNC(c1ccc(C)cc1)=N2", "fraction fluorescence in grains": 11, "inhibition": "38.1% (inactive)"}, {"smiles": "Cc1cc(-c2ccccc2)nc(N2CCC(C(=O)NC34CC5CC(CC(C5)C3)C4)CC2)n1", "fraction fluorescence in grains": 31, "inhibition": "21.6% (inactive)"}, {"smiles": "CCCc1cc(=O)[nH]c(SCC(=O)OCc2ccccc2)n1", "fraction fluorescence in grains": 59.2, "inhibition": "-54.1% (inactive)"}, {"smiles": "COc1ccc2c3c(c(=O)oc2c1OCC(=O)C(C)(C)C)CCCC3", "fraction fluorescence in grains": 20.5, "inhibition": "-3.3% (inactive)"}, {"smiles": "Cn1c(NC(=O)c2ccc3c(c2)OCO3)cc(=O)n(C)c1=O", "fraction fluorescence in grains": 24.1, "inhibition": "28.1% (inactive)"}, {"smiles": "O=C(CSc1nnc(-c2cccs2)n1Cc1ccccc1)N1CCc2ccccc2C1", "fraction fluorescence in grains": 52.6, "inhibition": "-33.1% (inactive)"}, {"smiles": "O=c1[nH]c2c(c(=O)n1Cc1ccccc1)CCC2", "fraction fluorescence in grains": 13.3, "inhibition": "28.6% (inactive)"}, {"smiles": "COC(=O)c1cccc(NC(=O)CSc2nc(C)cc(=O)[nH]2)c1", "fraction fluorescence in grains": 13.9, "inhibition": "27.8% (inactive)"}, {"smiles": "CC(NC(=O)CSc1nc2c(cc1C#N)CN(C)CC2)c1ccccc1", "note": "(stereo not drawn)", "fraction fluorescence in grains": 10.8, "inhibition": "73.3% (active)"}, {"smiles": "CCC(c1nnnn1C1CCCC1)N(Cc1cccs1)Cc1cc2cccc(C)c2[nH]c1=O", "note": "(stereo not drawn)", "fraction fluorescence in grains": 14.9, "inhibition": "27.8% (inactive)"}, {"smiles": "Cc1sc2nc(SCC(N)=O)n(C)c(=O)c2c1C", "fraction fluorescence in grains": 18.7, "inhibition": "-1.9% (inactive)"}, {"smiles": "CC1=CC(C)(C)N(C(=O)CSc2nccn2C)c2cc(C)ccc21", "fraction fluorescence in grains": 13.3, "inhibition": "26.1% (inactive)"}, {"smiles": "CC(=O)c1cccc(NC(=O)c2ccncc2)c1", "fraction fluorescence in grains": 33.8, "inhibition": "20.4% (inactive)"}, {"smiles": "COc1cccc(N(CC(=O)NCCSc2ccccn2)S(C)(=O)=O)c1", "fraction fluorescence in grains": 32.4, "inhibition": "-38.8% (inactive)"}, {"smiles": "Cc1cc(Oc2ccccc2)nc(N2CCOCC2)n1", "fraction fluorescence in grains": 29.1, "inhibition": "5.3% (inactive)"}, {"smiles": "O=C(NCCCNCc1ccccc1)c1ccc(/C=N/O)nc1", "fraction fluorescence in grains": 39.1, "inhibition": "3.6% (inactive)"}, {"smiles": "CC(=O)Nc1ccc(OCC(O)CN2CCN(c3ccccc3Cl)CC2)cc1", "note": "(stereo not drawn)", "fraction fluorescence in grains": 27.5, "inhibition": "-41.1% (inactive)"}, {"smiles": "CC1(C)CCc2nc(SCc3ccccc3)c(C#N)cc2C1", "fraction fluorescence in grains": 21.6, "inhibition": "-20.9% (inactive)"}, {"smiles": "Cc1ccc(C(=O)N/C(=C/C=C/c2ccccc2)C(=O)NCc2ccco2)cc1", "fraction fluorescence in grains": 45.3, "inhibition": "-47.5% (inactive)"}, {"smiles": "O=C(C(NS(=O)(=O)c1cccc2nsnc12)c1ccccc1)N1CCN(c2ccccn2)CC1", "note": "(stereo not drawn)", "fraction fluorescence in grains": 32.5, "inhibition": "12.4% (inactive)"}, {"smiles": "Cc1nc(-c2ccccc2)sc1-c1nc(-c2ccccc2)ncc1S(=O)(=O)c1ccccc1", "fraction fluorescence in grains": 41.3, "inhibition": "7.6% (inactive)"}, {"smiles": "CCOc1ccc(NC(=O)CCC(=O)n2nc(C)cc2C)cc1", "fraction fluorescence in grains": 4, "inhibition": "79.1% (active)"}, {"smiles": "O=C(O)c1ccc(F)c(S(=O)(=O)Nc2ccccc2)c1", "fraction fluorescence in grains": 49.7, "inhibition": "-13.1% (inactive)"}, {"smiles": "COc1ccc(/C=C(\\NC(=O)c2ccc(OC)c(OC)c2)C(=O)NCCc2c[nH]c3ccccc23)cc1", "fraction fluorescence in grains": 62.4, "inhibition": "-62.1% (inactive)"}, {"smiles": "O=C(Nc1cccc(NC(=O)c2ccco2)c1)c1cnccn1", "fraction fluorescence in grains": 17.1, "inhibition": "4% (inactive)"}, {"smiles": "CCCCCN1CC(O)=C(c2nc(-c3ccc(Cl)cc3)cs2)C1=N", "fraction fluorescence in grains": 36.3, "inhibition": "8.6% (inactive)"}, {"smiles": "COC(=O)C1C(=O)NCC1c1ccc(OC)cc1", "note": "(stereo not drawn)", "fraction fluorescence in grains": 12, "inhibition": "35.5% (inactive)"}, {"smiles": "COc1ccccc1NC(=O)CSc1nnc(C)n1CC1CCCO1", "note": "(stereo not drawn)", "fraction fluorescence in grains": 15.8, "inhibition": "17.7% (inactive)"}, {"smiles": "CC(C)(C)C(=O)Cn1c(NCCO)nc2ccccc21", "fraction fluorescence in grains": 13.3, "inhibition": "30.8% (inactive)"}, {"smiles": "Cc1cc(C)cc(NC(=O)c2cccc(NC(=O)C3C4CC5OC(=O)C3C5C4)c2)c1", "note": "(stereo not drawn)", "fraction fluorescence in grains": 31, "inhibition": "-31.4% (inactive)"}, {"smiles": "Cc1nnc(SCC(=O)NCCOc2ccc(Cl)cc2)n1-c1ccccc1", "fraction fluorescence in grains": 36.3, "inhibition": "2.1% (inactive)"}, {"smiles": "CC1=C(C(N)=O)C(c2sccc2C)n2nnnc2N1", "note": "(stereo not drawn)", "fraction fluorescence in grains": 60.2, "inhibition": "-59.3% (inactive)"}, {"smiles": "Cc1ccc2[nH]c3c(=O)n(Cc4ccccn4)cnc3c2c1", "fraction fluorescence in grains": 21.3, "inhibition": "46.1% (inactive)"}]}]}
